The assay deals with Polyamine deacetylase HDAC10 (Homo sapiens) (UniProt Q969S8). The assay is described as follows: HDAC10 deacetylase inhibition, profiling panel, selectivity assay for E-cadherin restoration project, biochemical, human (AID 651910).

Calls of active or inactive are those of the source. The rule behind the calls is not given here.

Chain of Polyamine deacetylase HDAC10 (Homo sapiens) (Q969S8 whole entry, looked up): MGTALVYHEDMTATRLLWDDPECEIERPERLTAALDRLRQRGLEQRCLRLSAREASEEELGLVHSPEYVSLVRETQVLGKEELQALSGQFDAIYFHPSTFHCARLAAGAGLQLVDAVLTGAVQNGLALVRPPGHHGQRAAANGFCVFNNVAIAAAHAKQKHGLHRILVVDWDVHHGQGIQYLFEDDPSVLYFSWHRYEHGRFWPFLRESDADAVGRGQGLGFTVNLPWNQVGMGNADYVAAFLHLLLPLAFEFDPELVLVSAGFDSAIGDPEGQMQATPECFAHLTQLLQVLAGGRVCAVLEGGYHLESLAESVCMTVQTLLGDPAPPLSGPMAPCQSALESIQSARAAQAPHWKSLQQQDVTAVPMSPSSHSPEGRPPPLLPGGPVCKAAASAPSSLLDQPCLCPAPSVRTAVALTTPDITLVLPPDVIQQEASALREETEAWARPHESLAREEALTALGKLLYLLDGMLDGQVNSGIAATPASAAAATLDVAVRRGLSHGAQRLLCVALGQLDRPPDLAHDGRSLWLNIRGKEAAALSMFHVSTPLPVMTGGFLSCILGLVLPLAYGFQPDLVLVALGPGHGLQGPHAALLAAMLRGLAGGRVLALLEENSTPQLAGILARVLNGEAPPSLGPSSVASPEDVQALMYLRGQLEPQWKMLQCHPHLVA

Turning to `O=C(NCCCNC(=O)c1ccc[nH]c1=O)c1cc(-c2ccccc2)on1`, the molecule was classed as inactive.

The values above are taken from PubChem BioAssay AID651910 (Vanderbilt Specialized Chemistry Center, 2012).
